The structures appear in SMILES notation. Where “and” joins values, the source holds several entries; their conditions need not be identical. Identical values can stand only once. The campaign covered roughly 290,000 compounds. About 260 (0.09%) were called active. What follows is part of a selection rich in actives, with near analogues and random picks from the rest. Measured potencies and affinities stand elsewhere. A number with no mark means an inactive call. Rule as the data show it: active = inhibition above about 50%; inactive = the rest.

Kappa-type opioid receptor (Homo sapiens), sequence (P41145 whole entry, looked up): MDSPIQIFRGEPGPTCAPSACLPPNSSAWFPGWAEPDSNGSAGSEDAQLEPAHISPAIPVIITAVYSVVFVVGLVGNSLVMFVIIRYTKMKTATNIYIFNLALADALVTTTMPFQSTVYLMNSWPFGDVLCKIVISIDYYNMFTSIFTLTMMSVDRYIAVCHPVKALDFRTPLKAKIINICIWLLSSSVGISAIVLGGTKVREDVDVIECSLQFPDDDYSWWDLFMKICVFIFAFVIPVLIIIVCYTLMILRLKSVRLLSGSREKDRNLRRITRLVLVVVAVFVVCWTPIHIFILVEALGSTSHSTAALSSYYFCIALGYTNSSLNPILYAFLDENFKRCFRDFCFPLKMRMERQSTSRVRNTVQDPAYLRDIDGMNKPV

This assay addresses Kappa-type opioid receptor (Homo sapiens) (UniProt P41145). The assay can be described thus: kappa opioid receptor blockers – cell-based, luminescence, uHTS (AID 1778). Particulars: KOR beta-arrestin recruitment, antagonist mode, stronger effect = higher value; at 10 µM unless noted.
For `O=C(NC1CC2CCCC(C1)N2Cc1ccccc1)c1cccc(F)c1` (configuration not stated), the inhibition is 34.5%. On to `FC(F)(F)c1cnc(N2CCCN(C(=S)Nc3ccccc3)CC2)c(Cl)c1`, for which the inhibition was -20.9%. Consider `CCS(=O)(=O)c1ccc(N=Nc2ccc(O)c3ncccc23)c(OC)c1`, for which the inhibition is 14%. The value for `Cc1c(C(=O)O)[nH]c2c1C(=O)CC(c1ccccc1)C2` (configuration not stated) was -26.9%; that for `COc1cc2c(cc1OC)C1(CCCC1)CNC2c1ccc([N+](=O)[O-])cc1` (configuration not stated) was -8.4%; that for `Oc1ccc(N=Nc2ccccc2C(F)(F)F)c2cccnc12` was 29.5%. For `CC1=CC(=Nc2c(C)n(C)n(-c3ccccc3)c2=O)C=CC1=O`, the inhibition is 35.7%. With `CCCN1C(=O)/C(=C\C=C2/Sc3ccccc3N2CC)SC1=S`, the inhibition was -42.6% [at 20 µM]. The value for `CCOCCCNC(=O)c1cc(=O)n(Cc2cccc(C)c2)c2ccccc12` was 3.1%; that for `C#CCOCCOCCOCCNc1nc(N2CCN(C(=O)[C@H](Cc3ccc(O)cc3)n3cc([C@@H](N)CC(C)C)nn3)CC2)nc(N2CCN(C(=O)[C@H](Cc3cc4ccccc4[nH]3)n3cc([C@@H](N)CC(C)C)nn3)CC2)n1` was 10.8%. The value for `O=C(COc1ccc2c(C(F)(F)F)cc(=O)oc2c1)NCc1cccs1` was -40.4%; that for `CC(C)c1nc2sc3c(c2c(=O)n1N)CC(C)(C)OC3` was 13%; that for `O=C(COc1ccccc1)N1CCN=C1SCc1ccc(F)cc1` was 2.9%. The value for `O=C(NCc1ccc(Cl)cc1)c1cc(=O)[nH]c2ccccc12` was -54.2%; that for `COc1cc(C=O)ccc1OCCSc1ccc(Cl)cc1` was 16.4%. In the case of `O=C(N/N=C(\c1ccccc1)c1cccnc1)c1cc(O)ccc1O`, the inhibition was -0.3%. As to `Cc1cc(Cl)ccc1NC(=O)Cn1cncn1`, the inhibition was -2.4%. `COc1ccc(OCC(=O)Nc2cc(NC(=O)c3ccco3)ccc2OC)cc1`: the inhibition is 4.9%. For the compound `COc1ccc(NC(=O)/C(Cl)=C(/Cl)S(=O)Cc2ccc(Cl)cc2)cn1` (configuration not stated), the inhibition was 48.8%. On to `Cc1c(NC(=S)Nc2ccccc2C(F)(F)F)cccc1[N+](=O)[O-]`, for which the inhibition was 5.9%. Consider `CN(C)S(=O)(=O)c1cccc(N=C2SCCN2Cc2ccccc2)c1`, for which the inhibition was -13.6%.

`Oc1c(C(c2ccccc2Cl)N2CCCC2)ccc2cccnc12` (configuration not stated): the inhibition is 57.9% (active). As to `Cc1cccc(CSc2ccc3nnc(-c4ccccn4)n3n2)c1`, the inhibition was 8.5%. Turning to `CCOC(=O)Cc1[nH]nc2c1C(Cc1ccccc1)C(C#N)=C(N)O2` (configuration not stated), the inhibition was -4.1%. Regarding `CS(=O)(=O)NCCCCCCNS(C)(=O)=O`, the inhibition is -28.3%. Turning to `C/C(=N\NC(=O)c1cc(-c2cccs2)nc2ccccc12)c1ccccn1`, the inhibition was 75.1% (active).

As for `O=C(OCn1ncc(Br)c(Br)c1=O)c1c(F)cccc1F`, the inhibition was 28%.

Take `CCOC(=O)C(C(=O)OCC)c1cc(Br)c2noc3c2c1C(=O)c1ccccc1-3`: the inhibition was 68.5% (active). For the compound `O=C(CSC1=NC(=O)C(c2ccccc2)C(=O)N1)Nc1cccc(Cl)c1` (configuration not stated), the inhibition was -48.8%. As to `Cc1cn(-c2cc(C(=O)Nc3ccc(C)c(NC(=O)C(=O)c4c[nH]c5ccccc45)c3)cc(C(F)(F)F)c2)cn1`, the inhibition is 0.6%. On to `CN(C)c1cc(Nc2cccc(O)c2)c([N+](=O)[O-])c2nonc12`, for which the inhibition was -7.7%.

Turning to `N=C1SCC(=O)N1c1nc(-c2ccccc2)cs1`, the inhibition is 23.4%. As for `CN1CCC(N(C)S(=O)(=O)c2ccc(F)cc2F)CC1`, the inhibition is -33.5%. In the case of `COCCOC(=O)c1[nH]c2c(c1C)C(=O)CC(c1ccc(OC)c(OC)c1)C2` (configuration not stated), the inhibition was -5.3%. With `COc1cccc(NC(=O)CSc2ccc3nnc(-c4ccccn4)n3n2)c1`, the inhibition was 3%. For the compound `Cn1c(CCNC(=O)c2ccccc2)nc2cc(NC(=O)C3CCCCC3)ccc21`, the inhibition was 1.3%.

With `COc1ccc(/C=C2\SC(=N)N(c3ccc(F)cc3)C2=O)cc1OC`, the inhibition is -9.7%. For the compound `NC(=S)Nc1ncc(C(F)(F)F)cc1Cl`, the inhibition is -71.5% [at 20 µM].

For `N#CC(C#N)=C1C=CC=CN1/C(=C\c1ccccc1Cl)C(=O)c1ccccc1`, the inhibition is 26.8%. Regarding `Cc1cc(OCC(=O)Nc2ccc(S(=O)(=O)N3CCN(C)CC3)cc2)ccc1Br`, the inhibition was 3.2%. For `COC(=O)C1c2ccccc2-c2ccccc21`, the inhibition was -7.3%. Take `CCCNC(=S)N1CCN(c2nc(-c3ccc(C)cc3)cs2)CC1`: the inhibition was -15.3% [at 20 µM]. On to `Cc1cc(NCc2ccccn2)n2c(nc3ccccc32)c1C#N`, for which the inhibition was 18.9% [at 20 µM]. To `N#C/C(=C\c1ccco1)C(=O)NCc1ccccc1` belongs 7.2%. As to `Cc1ccc(-c2onc(C)c2C)cc1S(=O)(=O)N1CC(C)Oc2ccccc21` (configuration not stated), the inhibition was -11.7%. For the compound `CCOc1cc(/C=N/NC(=O)C(=O)NCCCOC(C)C)cc(Br)c1O`, the inhibition is 4.9%. With `Cc1nc(Cl)c(Cl)n1CCOc1ccccc1`, the inhibition is -4.6%. In the case of `Cc1ccc(NC(=O)C23CCC(C)(C(=O)[C@H]2Br)C3(C)C)cc1` (some centres not stated), the inhibition is -3.6%. As to `COc1ccc(N(CC(=O)Nc2ccc(S(=O)(=O)N3CCOCC3)cc2)S(=O)(=O)c2ccc(F)cc2)cc1`, the inhibition was 28.3%.

As to `CC(CN1CCN(C)CC1)OC(=O)c1ccccc1` (configuration not stated), the inhibition was -12.4%. In the case of `CC(=O)Nc1ccc(S(=O)(=O)NCCC(=O)OCc2ccc([N+](=O)[O-])cc2)cc1`, the inhibition is 16.8%. Turning to `CCC(C(=O)NCc1cccs1)n1nc(C)n2c(cc3occc32)c1=O` (configuration not stated), the inhibition is -9.9%.

Consider `O=C1CCCC(=NCc2ccco2)C1`, for which the inhibition was -29.5%. Consider `COc1ccc(-n2nc3c(N)n[nH]c3cc2=O)cc1`, for which the inhibition was -30.3% [at 20 µM]. Consider `CCOc1ncccc1C(=O)NCCc1ccc(S(N)(=O)=O)cc1`, for which the inhibition was -2.5%.

With `O=C(NCc1ccccc1Cl)c1cc(=O)[nH]c2ccccc12`, the inhibition was 4.5%. As to `Oc1c(I)cc(I)c2cccnc12`, the inhibition is -35.5%.

`C/C(=N\NC(=O)c1ccccc1)c1cccc(Br)c1`: the inhibition was 21.6%. As for `O=C(Nc1nc2ccc(S(=O)(=O)N3CCCC3)cc2s1)c1ccccn1`, the inhibition is -85.6%.

For the compound `S=C(NCCCc1ccccc1)NCc1ccccc1`, the inhibition was 7.2%. As for `Cc1nc2c(-c3ccc(Cl)cc3)c(C)[nH]n2c(=O)c1Cc1ccccc1`, the inhibition was 51% (active). The value for `O=C(O)CSc1cccc2cccnc12` was -59.2% and -13%.

The values are drawn from PubChem BioAssay AID1778 (Sanford-Burnham Center for Chemical Genomics, 2009).
